# PubChem BioAssay AID1347385 (Zoeller Lab, School of Medicine, Boston University, 2020)
# Out of some 20,000 compounds screened, about 85 (0.4%) were called active.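 How the source made its calls: active means cell survival signal 2 SD away from solvent-only control wells, confirmed on one or two retests; inactive means the rest.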 This excerpt belongs to a sample that is enriched for actives.
# Assay: compounds reducing fatty acid uptake into lipids – ZR-82 cells, Enamine library, screen 3, primary screen (AID 1347385);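 further: 3 h compound exposure then viability read about one day after UV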
# Settings: ZR-82 CHO cells, pyrene fatty acid UV survival, CellTiter Blue, peroxisome-deficient CHO-K1 mutant line, plus DGAT-1, DGAT-2 and ACAT inhibitors; at 10 µM unless noted
row,SMILES,outcome
1,CCCCNC(=S)N(C)/N=C1\C(=O)Nc2ccc([N+](=O)[O-])cc21,inactive [setting not given]
2,CC1CCN(C2=NS(=O)(=O)c3ccccc32)CC1,inactive
3,O=c1c2c3c(sc2[nH]c(=S)n1C1CCCC1)CCC3,inactive
4,COc1cc(S(=O)(=O)n2c([N+](=O)[O-])cnc2C)ccc1Br,inactive
5,Cc1sc2ncnc(SCC(=O)c3c(N)n(CC(C)C)c(=O)n(C)c3=O)c2c1C,inactive
6,Cc1ccc(-c2csc3nc(CSc4nnnn4C)[nH]c(=O)c23)s1,inactive
7,O=c1oc2ccccc2c(O)c1C=Nc1ccccc1Br,inactive
8,CC(C)NC(=S)NN=C1CCCCCCCCCCC1,inactive
9,NC1=NC(c2c(Cl)cccc2Cl)n2c(nc3ccccc32)N1 (centres undefined),inactive
10,C=CCNC(=S)NN=C1c2ccccc2-c2ccccc21,inactive
11,CC(C)CC(NC(=O)NC1CCCCC1)C(=O)O (centres undefined),inactive
12,CC(C)CN(C(=O)CSc1nncn1C)C1CCS(=O)(=O)C1 (centres undefined),inactive
13,C(=Nc1ccc2c(c1)OCO2)c1ccc2ncccc2c1,inactive
14,C=CCOc1c(Cl)cc(S(=O)(=O)c2cc(Cl)c(O)c(Cl)c2)cc1Cl,inactive
15,Nc1c(C(=O)CSc2cc(F)ccc2F)c(=O)[nH]c(=O)n1C1CC1,inactive
16,COc1ccccc1OCCOCCOc1ccccc1OC,inactive
17,O=[N+]([O-])c1ccc(N=P(c2cccc3ccccc23)(c2cccc3ccccc23)N2CCOCC2)c(Br)c1,inactive
18,C=CCN=c1scc(-c2ccc(OC)cc2)n1/N=C/c1ccc(OC(F)F)cc1,inactive [setting not given]
19,Oc1ccc(-c2onc3ccc(Cl)cc23)cc1,inactive
20,O=C(COC(=O)Cn1cc(C(F)(F)F)ccc1=O)NC(=O)NC1CCCC1,inactive
21,c1ccc(OCc2nc(-c3ccccn3)n[nH]2)cc1,inactive
22,C#CC(CC)(CC)NC(=O)CCc1nc2sc3c(c2c(=O)[nH]1)CCCC3,inactive
23,Cc1noc(C)c1S(=O)(=O)Nc1ccc(NS(=O)(=O)c2ccc3c(c2)OCCCO3)cc1,inactive
24,Fc1ccc(NC(=S)NNc2ccnc3cc(Cl)ccc23)cc1Cl,inactive

row,SMILES,outcome
1,S=C(NCC1CCCO1)NNc1ncnc2sc3c(c12)CCCC3 (centres undefined),inactive
2,COCCn1c(C)cc(C(=O)COC(=O)Cn2c(C)csc2=O)c1C,inactive
3,O=C1OC(c2ccccc2)=N/C1=C\c1ccc(C(F)(F)F)cc1,inactive
4,Cc1cc(C)c(C)c(S(=O)(=O)N(C)C2CCS(=O)(=O)C2)c1C (centres undefined),inactive
5,COC(=O)CNC(=O)c1ccc([N+](=O)[O-])o1,inactive
6,FC(F)Oc1ccc(C2Oc3ccccc3C3CC(c4ccccc4)=NN32)cc1 (centres undefined),inactive
7,C=CCNS(=O)(=O)c1ccc2c(c1)OCCO2,inactive
8,O=S1(=O)N=C(N2CCC(c3nc4ccccc4o3)CC2)c2ccccc21,inactive
9,S=C(NCCc1ccccc1)N/N=C1\CC2CC=CC12 (centres undefined),inactive [setting not given]
10,O=C(O)CCN1C(=O)C2CC=CCC2C1=O (centres undefined),inactive
11,Nc1c(Cl)cc(NC(=S)Nc2ccc(SC(F)F)cc2)cc1Cl,inactive
12,Cc1cc(C(=O)Cn2cnc3c2c(=O)n(C)c(=O)n3C)c(C)n1CCC1=CCCCC1,inactive
13,O=[N+]([O-])c1ccc(NC(=S)N=C2c3ccccc3CN2c2ccc(Cl)cc2)cc1,inactive
14,O=C1CCC(C(=O)OCC(=O)c2ccc(Br)s2)=NN1,inactive
15,CC1CNC(=O)NC1=O (centres undefined),inactive
16,O=C1CN(Cc2csc(-c3cccs3)n2)CCN1,inactive
17,CCOc1cc(C)c(S(=O)(=O)N2CCCC2)cc1C(C)C,inactive
18,CC(C)(C)c1cnnn1-c1ccc([N+](=O)[O-])cc1,inactive
19,O=C(COc1ncnc2sc3c(c12)CCC3)c1ccc(Cl)s1,inactive
20,Nc1nnc(SCC(=O)O)s1,inactive
21,Clc1ccc(C=Nc2ccc3c(c2)OCO3)c(Cl)c1,inactive
22,Cn1/c(=N/N=C/C(Cl)=C/c2ccccc2)sc2ccccc21,inactive [setting not given]
23,Cc1cc2ncn(Cc3ccc(C(C)C)cc3)c2cc1C,inactive
24,CCCc1ccc(C2=C(C)SC3=NS(=O)(=O)CCN32)cc1,inactive

row,SMILES,outcome
1,O=C1NC(c2ccc3c(c2)OCO3)C(C(=O)c2ccccc2)C(O)(C(F)(F)F)N1 (centres undefined),inactive
2,COc1ccc(C2=CC(c3ccc(OC)c(OC)c3)n3ncnc3N2)cc1OC (centres undefined),inactive
3,O=S(=O)(c1ccc(F)cc1F)N1c2cccc3cccc(c23)S1(=O)=O,inactive
4,O=[N+]([O-])/C(CN1CCOCC1)=C1/CCCN1,inactive
5,Cn1c(C(F)(F)F)nn(CN2CCN(c3cccc(C(F)(F)F)c3)CC2)c1=S,inactive
6,O=S(=O)(c1ccc(F)c(F)c1)N1CCN(c2ccc(O)cc2)CC1,inactive
7,O=C(CN1C(=O)NC2(CCCC2)C1=O)NC1CCSc2ccc(F)cc21 (centres undefined),inactive
8,COc1ccc(C2=NN3C(C2)c2ccccc2OC32CCCC2)c(OC)c1 (centres undefined),inactive
9,O=S(=O)(Oc1cccc2cccnc12)c1ccc2ccccc2c1,inactive
10,CCOC(=O)c1c(C)[nH]c(C(=O)OCC(=O)C(C)(C)C)c1C,inactive
11,Cc1nc(SCC(=O)N2CCNC2=O)n(CC(C)C)c1C,inactive
12,Cc1cc(C=C2Sc3ccccc3N2C)cc(C)[n+]1CCCn1ccnc1,inactive
13,c1ccc(CCc2nc(-c3ccncc3)no2)cc1,inactive
14,Cc1ccc(C)c(C2C3=C(CC(C)(C)CC3=O)Nc3nc(-c4cccnc4)nn32)c1 (centres undefined),inactive
15,C=CCn1c(SCc2c(C)noc2C)nc2sc3c(c2c1=O)CCC(C)C3 (centres undefined),inactive
16,CCN(CC)c1ccc([P+](CC)(c2ccc(N(CC)CC)cc2)c2ccc(N(CC)CC)cc2)cc1,inactive
17,O=[N+]([O-])c1cc(CN2CCOCC2)c2c(c1)OCOC2,inactive
18,CCOC(=O)c1sc2nc(C(C)Sc3ncnc4sc5c(c34)CCC5)[nH]c(=O)c2c1C (centres undefined),inactive
19,CC(Sc1nnc(-c2ccc(C(C)(C)C)cc2)o1)c1nnc(-c2ccc([N+](=O)[O-])cc2)o1 (centres undefined),inactive
20,COC(=O)C(C)N (centres undefined),inactive
21,COC(=O)c1cc(C(O)(C(F)(F)F)C(F)(F)F)c(N=CN(C)C)s1,inactive
22,C#CCN=Cc1c(O)n(CCOC)c(=S)[nH]c1=O,inactive
23,O=S(=O)(Nc1cc(S(=O)(=O)N2CCOCC2)ccc1N1CCCC1)c1cccs1,inactive
24,NC=C(S(=O)(=O)c1ccc(Cl)cc1)S(=O)(=O)c1ccc(Cl)cc1,inactive

row,SMILES,outcome
1,CC(C)CNC(=O)NC(=O)C1CCCCC1,inactive
2,Brc1ccccc1C1N=C(c2ccccc2)NO1 (centres undefined),inactive
3,COCCNC(=O)NC(=O)N(C1CCCCC1)S(C)(=O)=O,inactive
4,O=[N+]([O-])c1ccc(NN=C2C3CC4CC(C3)CC2C4)c(S(=O)(=O)Nc2ccc(Cl)cc2)c1,inactive
5,O=[N+]([O-])c1cc(S(=O)(=O)Nc2ccc(Cl)c(S(=O)(=O)N3CCOCC3)c2)ccc1Cl,inactive
6,COC(=O)c1noc(C(=O)OC)c1O,inactive
7,FC(F)(F)c1ccc(Oc2ccc(Cl)c3cccnc23)nc1,inactive
8,O=C(O)c1sc2cc(F)ccc2c1Cl,inactive
9,CN(C)C(=O)CN(C)C(=O)CN1C(=O)NC2(CCCCCC2)C1=O,inactive
10,CCCCn1c(N)c(N(CC)C(=O)/C=C/c2ccco2)c(=O)[nH]c1=O,inactive
11,CC(C)CN(C1CCS(=O)(=O)C1)S(=O)(=O)c1ccc(Cl)cc1 (centres undefined),inactive
12,COc1cc(/C=N/OCc2ccc([N+](=O)[O-])cc2)ccc1OC(F)F,inactive [setting not given]
13,CC1=C(C(C)C)Nc2nnnn2C1c1ccc(Br)cc1 (centres undefined),inactive
14,CCN(CC)[P+](N)(c1nc2ccccc2n1C)N(CC)CC,inactive
15,Nc1nc(SCC(=O)NCCN2CCOCC2)nc2sc3c(c12)CCC3,inactive
16,CCCSc1nsc(N)n1,inactive
17,Cc1cc(NC(=O)Cn2c(=O)/c(=C\c3ccc(C)s3)s/c2=C\C(=O)C(C)(C)C)no1,inactive
18,O=[N+]([O-])c1ccc(-c2c[n+](=O)c3c(n2[O-])CCCCC3)cc1,inactive
19,Cc1noc(C)c1COc1ncnc2sc3c(c12)CCCC3,inactive
20,CC(C)CC(C(=O)NNC(=O)c1ccco1)N1C(=O)C2CC=CCC2C1=O (centres undefined),inactive
21,CC(N=C1NS(=O)(=O)c2ccccc21)C(=O)OC1CCOC1=O (centres undefined),inactive
22,NC1=NC(=O)/C(=C\c2ccc3c(c2)OCO3)S1,inactive
